TDP1 cell CPT: growth inhibition of DT40 Tdp1-/-;hTDP1 cells with camptothecin (screen for TDP1 inhibitors); chicken DT40 Tdp1-/-;hTDP1 cells + 20 nM CPT, ATP luminescence, 48 h; Potency, µM (series often up to 46.2 µM), inactives show at the top dose activity change, negative = growth inhibition, most hits filed as inhibitors; 420,000 compounds, 12% hits; note: potency is the fitted concentration of half-maximal effect; nearly all actives have a fitted effect of over 55% in size
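Chicken DT40 Tdp1-/- cells complemented with human TDP1, 400 cells/well, exposed to compounds plus 20 nM camptothecin for at least 48 h at 37 C; viability read as ATP content by CellTiter-Glo luminescence.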
HT1080-NT tox: kills 2HG-producing HT-1080-NT fibrosarcoma cells; 360,000 compounds, 1.6% hits; HT-1080-NT fibrosarcoma viability, CellTiter-Glo ATP luminescence, 48 h; AID 686970; Potency, µM (titrated, usually from 46.1 µM), for the others: top-dose activity, negative = less viability, most hits filed as cytotoxic;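 note: NT is the 2HG producing partner of a matched IDH1 knockdown line; potency is the fitted concentration of half-maximal effect; 0% = DMSO-treated cells and -100% = media-only wells without cells; nearly all actives have a fitted effect of over 55% in size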
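Toxicity toward the 2HG-producing NT line was scored as %Activity, normalised to DMSO and no-cell wells, from CellTiter-Glo luminescence after 48 hours' treatment.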
HT1080 IDH1KD tx: kills HT-1080 cells with IDH1 knockdown; 360,000 compounds, 2% hits; AID 686971; Potency, µM (series often up to 46.1 µM), for the others: top-dose activity, negative = toxicity, most hits filed as cytotoxic; HT-1080 IDH1 knockdown viability, ATP luminescence, 48 h;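 note: potency is the fitted concentration of half-maximal effect; 0% = DMSO wells and -100% = cell-free medium wells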
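After a 2 h attachment period, IDH1KD HT-1080 cells took pin-transferred compound for 48 h at 37 °C; ATP-based luminescence after 10 min room-temperature reagent incubation reported viability.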
IL1B secr inh: inflammasome signaling inhibition, IL-1 beta readout | THP-1 LPS/ATP IL-1B secretion, AlphaLISA, 16 h; stronger effect = lower value | 360,000 compounds, 4.7% hits | activity change, % at 57.5 µM; in the data active = activity change below about -50%; inconclusive = mostly about -30% to -49%
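Secreted IL-1B measured by AlphaLISA bead assay after 16 h compound exposure of THP-1 cells; compounds (final up to 57.5 uM) added 1 h before LPS (250 ng/mL) and ATP (1.25 mM) stimulation; lower signal means less secretion.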
TDP1 cell noCPT: qHTS for Inhibitors of human tyrosyl-DNA phosphodiesterase 1 (TDP1): qHTS in cells in absence of CPT. DT40 Tdp1-/- hTDP1 cells, no CPT, ATP luminescence, 48 h. Potency, µM (top dose mostly 46.2 µM), for inactives: at the top dose activity change, negative = growth inhibition, usual class: inhibitors. 420,000 compounds, 15% hits. AID 686978, 2013; note: potency is the fitted concentration of half-maximal effect; nearly all actives have a fitted effect of over 55% in size
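DT40 Tdp1-/-;hTDP1 cells, no CPT (DMSO vehicle only), 400 cells/well; compounds pin-transferred; ≥48 hr, 37 °C; CellTiter-Glo 30 min RT dark, luminescence read.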
An asterisk follows results filed as active; [ ] = another dose, or the depositor's remark. Only some compounds are listed: those with a hit (about 19% of all), similar ones and a draw of the others. Unless noted, calls come from the whole dose curve; as a rule, active = well fitted curve in the direction sought with a large enough effect; inconclusive = small, poorly fitted or top-dose-only effect, or another doubt; inactive = no such curve, though single readings can be large; an effect the other way counts as inactive or inconclusive. Unless noted, % is set by controls: 0 for no effect and ±100 for the full control effect.

For COc1ccccc1C1C=C(c2ccc(C)cc2)Nc2nnnn21 (stereo not drawn) the results were TDP1 cell CPT 18.4µM*, HT1080-NT tox -4.8%, HT1080 IDH1KD tx -13.6%, IL1B secr inh inconclusive and TDP1 cell noCPT 20.6µM*.
`CCNc1c(NC(=O)COc2ccc(Cl)cc2)c(=O)oc2ccccc12` gave TDP1 cell CPT -8.6%, HT1080-NT tox 5.9%, HT1080 IDH1KD tx -0.6%, IL1B secr inh -3.8 and TDP1 cell noCPT 2.5%.
`CCn1c(=NC(=O)c2ccc(S(=O)(=O)N3CCCCC3)cc2)sc2cccc(OC)c21` gave TDP1 cell CPT 2.59µM* and TDP1 cell noCPT 1.46µM*.
Screening CCOC(=O)c1c(SCC(=O)Nc2nccs2)nc(C)c(C)c1C returned TDP1 cell CPT inconclusive, HT1080-NT tox 8.1%, HT1080 IDH1KD tx -1.6%, IL1B secr inh -7.2 and TDP1 cell noCPT inconclusive.
Screening N#Cc1cccc(NC(=O)N2CCCC3(CCN(C(=O)c4cnccn4)CC3)C2)c1 returned TDP1 cell CPT 20.0% and TDP1 cell noCPT -6.5%.
`CC1CCCCC12NC(=O)N(CC(=O)N1CCN(S(=O)(=O)/C=C/c3ccccc3)CC1)C2=O` (stereo not drawn) gave TDP1 cell CPT -2.0%, HT1080-NT tox -1.1%, HT1080 IDH1KD tx -7.1%, IL1B secr inh -12.3 and TDP1 cell noCPT 6.4%.
For Cc1cccc(NCc2ccc(O)c3ncccc23)c1C the results were TDP1 cell CPT inconclusive, HT1080-NT tox -23.4%, HT1080 IDH1KD tx inconclusive, IL1B secr inh 23.5 and TDP1 cell noCPT 14.6µM*.
O=C1Nc2ccc(Cl)cc2[C@@](C#CC2CC2)(C(F)(F)F)O1 was read as TDP1 cell CPT inconclusive and TDP1 cell noCPT 16.8µM*.
CN(C)CCN(C(=O)c1ccc2ccccc2c1)c1nc2cc3c(cc2s1)OCO3 was read as TDP1 cell CPT inconclusive, HT1080-NT tox -10.4%, HT1080 IDH1KD tx -5.3%, IL1B secr inh -4.6 and TDP1 cell noCPT 23.1µM*.
Cc1ccc(Oc2nc(CN3CCOCC3)nc3sc4c(c23)CCC(C)C4)cc1C (stereo not drawn) was read as TDP1 cell CPT -25.4%, HT1080-NT tox 3.0%, HT1080 IDH1KD tx 8.5%, IL1B secr inh -0.5 and TDP1 cell noCPT inconclusive.
`O=C(/C=C(/c1ccc(Cl)cc1)n1cncn1)c1ccccc1` gave TDP1 cell CPT inconclusive, HT1080-NT tox -6.9%, HT1080 IDH1KD tx -10.0%, IL1B secr inh -57.6* and TDP1 cell noCPT inconclusive.
CC1CCCN(C(=O)CCS(=O)(=O)c2ccc3c(c2)NC(=O)C(C)S3)C1 (stereo not drawn) was read as TDP1 cell CPT inconclusive, HT1080-NT tox -4.1%, HT1080 IDH1KD tx -0.7%, IL1B secr inh 19.8 and TDP1 cell noCPT inconclusive.
`COCCC1CCCCN1C(=O)c1ccc2nc(Cc3ccccc3F)oc2c1` (stereo not drawn) gave TDP1 cell CPT inconclusive, HT1080-NT tox 4.0%, HT1080 IDH1KD tx -2.9%, IL1B secr inh -14.8 and TDP1 cell noCPT inconclusive.
CC1(Cc2cccc(C(F)(F)F)c2)C(=O)Nc2c(Cl)cccc21 (stereo not drawn) was read as TDP1 cell CPT inconclusive, HT1080-NT tox -7.2%, HT1080 IDH1KD tx -3.4%, IL1B secr inh 9.8 and TDP1 cell noCPT inconclusive.
For CCc1nc2ccc(C(=O)Nc3cc(-c4ccccc4)ccc3OC)cn2c1N(C)Cc1ccc(Cl)cc1 the results were TDP1 cell CPT 18.4µM*, HT1080-NT tox inconclusive, HT1080 IDH1KD tx inconclusive, IL1B secr inh inconclusive and TDP1 cell noCPT 20.6µM*.
For Cc1ccccc1OCC(=O)N/N=C/c1cccc(Oc2ccc([N+](=O)[O-])cc2[N+](=O)[O-])c1 the results were TDP1 cell CPT 14.6µM*, HT1080-NT tox -3.2%, HT1080 IDH1KD tx -20.7%, IL1B secr inh -96.4* and TDP1 cell noCPT 20.6µM*.
Screening O=C(NCCCN1CCCC1)c1ccc(CS(=O)(=O)c2c(Cl)cccc2Cl)o1 returned TDP1 cell CPT -7.8%, HT1080-NT tox -1.8%, HT1080 IDH1KD tx -1.4%, IL1B secr inh 2.6 and TDP1 cell noCPT -5.5%.
CCOc1ccc(C(c2c(O)cc(C)n(Cc3ccco3)c2=O)N2CCN(C)CC2)cc1 (stereo not drawn) was read as TDP1 cell CPT -12.0% and TDP1 cell noCPT -9.3%.
For COc1ccc(-c2noc(-c3ccc(NC4CCCCC4)c([N+](=O)[O-])c3)n2)cc1 the results were TDP1 cell CPT -0.3% and TDP1 cell noCPT 7.4%.
For N#Cc1ccccc1Cn1c(=O)n(-c2ccc(F)c(Cl)c2)c(=O)c2sccc21 the results were TDP1 cell CPT -24.1% and TDP1 cell noCPT inconclusive.
`COc1ccc2c3c(cccc13)C(=O)N(O)C2=O` gave TDP1 cell CPT 2.31µM*, HT1080-NT tox inconclusive, HT1080 IDH1KD tx 20.6µM*, IL1B secr inh -23.4 and TDP1 cell noCPT 2.06µM*.
For O=C(NCC(=O)N1CCN(c2ccccc2)CC1)c1cccs1 the results were TDP1 cell CPT 10.2%, HT1080-NT tox 4.3%, HT1080 IDH1KD tx 12.4%, IL1B secr inh 13.4 and TDP1 cell noCPT 19.3%.
For CNC(=O)COC(=O)c1cc(-c2ccco2)nc2ccccc12 the results were TDP1 cell CPT 14.6µM*, HT1080-NT tox -0.4%, HT1080 IDH1KD tx -6.5%, IL1B secr inh 17.1 and TDP1 cell noCPT inconclusive.
`COc1cc(=O)n(C)c2c(O)cccc12` gave TDP1 cell CPT 9.1%, HT1080-NT tox -7.9%, HT1080 IDH1KD tx -0.5%, IL1B secr inh 25.6 and TDP1 cell noCPT 6.7%.
Screening COc1cc([N+](=O)[O-])ccc1NC(=O)CC1SC(=Nc2ccc(F)cc2)N(CCC2=CCCCC2)C1=O (stereo not drawn) returned TDP1 cell CPT 16.4µM*, HT1080-NT tox -1.4%, HT1080 IDH1KD tx -3.5%, IL1B secr inh -4.0 and TDP1 cell noCPT 14.6µM*.
Screening Cc1cc(=O)[nH]c(SCC(=O)Nc2nonc2C)n1 returned TDP1 cell CPT -2.6%, HT1080-NT tox 12.4%, HT1080 IDH1KD tx -0.6%, IL1B secr inh 19.2 and TDP1 cell noCPT 1.0%.
For O=C(Nc1ccccc1Cl)O/N=C/c1ccncc1 the results were TDP1 cell CPT -11.9%, HT1080-NT tox 11.7%, HT1080 IDH1KD tx 0.0%, IL1B secr inh -15.1 and TDP1 cell noCPT -10.4%.
`Cc1cccc(C)c1NC(=O)CN(C)C(=O)CC1CC2CCC1C2` (stereo not drawn) gave TDP1 cell CPT 7.6%, HT1080-NT tox -3.5%, HT1080 IDH1KD tx 14.0%, IL1B secr inh 6.9 and TDP1 cell noCPT inconclusive.
For COCCNC(=O)C1(C)CCCN(Cc2ccc(-c3ccccc3)o2)C1 (stereo not drawn) the results were TDP1 cell CPT inconclusive, HT1080-NT tox -15.7%, HT1080 IDH1KD tx 0.6%, IL1B secr inh -5.9 and TDP1 cell noCPT inconclusive.

High-throughput results from PubChem.
